The text below walks through data of PubChem BioAssay (Tox21).

Values without a mark were called inactive. Activity calls are given as the source filed them. Calls follow the shape of the dose curve; as a rule, active = well fitted curve in the direction sought with a large enough effect in the repeat runs; inconclusive = weak or mixed curves; inactive = flat fitted curve, though single readings scatter.
% is scaled to controls: 0 for no effect and ±100 for the full control effect.

The assay can be described thus: qHTS assay to test for compound auto fluorescence at 535 nm (green) in HepG2 cells (AID 720675). The note with it: green autofluorescence 485/535 nm, 1 h; series mostly up to 91.3 µM. The source says: National Center for Advancing Translational Sciences [NCATS]
NIH Chemical Genomics Center [NCGC]
U.S. Environmental Protection Agency [EPA]
National Institutes of Environmental Health Sciences [NIEHS]
National Toxicology Program [NTP]
U.S. Food and Drug Administration [FDA]
Compound auto fluorescence often interferes with screening of the compound library against various biological targets and signaling pathways. Some of these compounds may have fluorophoric properties. Such properties may interfere with the assay outputs resulting in false positives and/or negatives. To decrease such complications and ensure the compound activities are relevant in terms of biological response, the Tox21 10K compound library was screened for auto fluorescence.
From the fluorophores used as reporter signals in our screening assays, the auto fluorescence equivalencies of compounds against three fluorophores have been evaluated: Triamterene, Fluorescein and Rose Bengal sodium for blue, green and red fluorescence, respectively. The fluorescence intensities were measured using Excitation/Emission wavelengths at 405/460nm, 485/535nm and 540/590nm for blue, green and red labels, respectively. This assay includes the green fluorescence data.
Tox21 Assay Protocol Summary:
2,000 HepG2 cells in 5 uL of culture medium (MEM containing 10% FBS) per well were dispensed into black wall/clear bottom 1536-well plates using a Multidrop Combi Dispenser (ThermoFisher Scientific, Waltham, MA). The assay plates were incubated overnight at 37 C to allow cell attachment to the well bottom, followed by the transfer of 23 nL compound or DMSO vehicle by a pintool work station (Kalypsys , San Diego, CA). After the assay plates were incubated for 1 hr at 37 C and 5% CO2, fluorescence intensities in the assay plates were measured by an Envision (PerkinElmer, Shelton, CT) plate reader using three labels for measuring blue, green and red fluorescence at […] 460, 535 and 590 nm respectively.
Background: In qHTS, concentration-response curves come from the screen itself.
For the compound `CC1=CC[C@@H]2C[C@H]1C2(C)C`, the fluorescence, % of fluorescein control was 0.0991% [at 18.6 µM].

Regarding `O=C(O)/C=C/c1ccc(O)c(O)c1`, the compound was called inactive.

Turning to `CCCCCCCCCCCSCC(=O)O`, the compound was called inactive.

As to `CC1=CC[C@@]23C[C@@H]1C(C)(C)[C@@H]2CC[C@H]3C`, the result was inactive.

With `O=C(O)c1ccc(O)cc1O`, the outcome was inactive.

For the compound `COc1ccc(-c2cc(=S)ss2)cc1`, the call was inactive.

As to `Cc1ccccc1S(N)(=O)=O`, the compound was classed as inactive.

Consider `Cc1ccc(N(CCO)CCO)cc1`, for which the compound was classed as inactive.

Take `CCOC(=O)c1c(N)sc2c1CCN(Cc1ccccc1)C2`: the outcome was inactive.

Consider `CC(C)C1CCC(C(=O)N[C@H](Cc2ccccc2)C(=O)O)CC1` (stereo not given in full), for which the call was inactive.

On to `O=C(c1ccccc1)c1ccc(O)cc1`, for which the compound was called inactive.

`CCCCCc1ccco1`: the outcome was inactive.

Consider `CCCCCCOC(=O)CCCCC`, for which the call was inactive.

On to `CCOCCC(=O)OCC`, for which the compound was classed as inactive.

In the case of `CCN(CC)CCOC(=O)C(c1ccccc1)c1ccccc1`, the call was inactive.

Regarding `CC(CCc1ccc(O)cc1)NCCc1ccc(O)c(O)c1` (stereo not given), the outcome was inactive.

Turning to `CC(=O)c1ccc[nH]1`, the call was inactive.

`COc1cc(C(C)=O)ccc1OCCCN1CCC(c2noc3cc(F)ccc23)CC1`: the outcome was inactive.

Take `CCNc1nc(N)nc(Cl)n1`: the call was inactive.

In the case of `Cc1ccc(Nc2c(F)cccc2Cl)c(CC(=O)O)c1`, the call was inactive.

As to `Cc1ccc(NC(=O)N(C)C)cc1NC(=O)N(C)C`, the compound was called inactive.

Turning to `O=C(NS(=O)(=O)/C=C/c1ccccc1)c1ccc(F)cc1Cl`, the call was inactive.

In the case of `CCO[Si](C)(CCCOCC1CO1)OCC` (stereo not given), the outcome was inactive.

Take `CN=C(N)NC(=O)Nc1c(C)cccc1C`: the outcome was inactive.

Regarding `CC[C@H]1OC(=O)[C@H](C)[C@@H](O[C@H]2C[C@@](C)(OC)[C@@H](O)[C@H](C)O2)[C@H](C)[C@@H](O[C@@H]2O[C@H](C)C[C@H](N(C)C)[C@H]2O)[C@](C)(O)C[C@@H](C)C(=O)[C@H](C)[C@@H](O)[C@]1(C)O`, the compound was classed as inactive.

As for `Nc1cccc2c(N)cccc12`, the compound was classed as inactive.

On to `O=S(=O)(O)CO`, for which the compound was classed as inactive.

Take `CC[C@@H](CO)NCCN[C@@H](CC)CO`: the fluorescence, % of fluorescein control was 0.0308% [at 18.6 µM].

As to `CCC1CCC(CCC(=O)O)C1` (stereo not given), the call was inactive.

Turning to `CCC(CO)(CO)CO`, the call was inactive.

Take `CO[C@@H]1[C@@H](OC)[C@H](C)[C@@](O)(CC(=O)O)O[C@H]1[C@H](C)[C@H]1O[C@@]2(CC[C@@](C)([C@H]3CC[C@@](C)([C@@H]4O[C@@H]([C@H]5O[C@](C)(O)[C@H](C)C[C@@H]5C)C[C@@H]4OC4C[C@H](OC)[C@@H](OC)[C@H](C)O4)O3)O2)C[C@H](O)[C@H]1C` (stereo not given in full): the result was inactive.

Turning to `CCN(CC)c1ccc(C(=C2C=CC(=[N+](CC)CC)C=C2)c2ccc(S(=O)(=O)O)cc2S(=O)(=O)[O-])cc1`, the compound was called inactive.

On to `c1ccc(CNc2ncnc3c2ncn3C2CCCCO2)cc1` (stereo not given), for which the call was inactive.

For `CCCCCCC(O)CCOC(C)=O` (stereo not given), the compound was classed as inactive.

In the case of `Nc1ccc(F)cc1`, the compound was classed as inactive.

On to `CCCCCCC(CO)CCCC` (stereo not given), for which the result was inactive.

In the case of `COc1ccc2nc(S(=O)Cc3ncc(C)c(OC)c3C)[nH]c2c1` (stereo not given), the call was inactive.

Consider `CCN(CC)C(=O)/C(C#N)=C/c1cc(O)c(O)c([N+](=O)[O-])c1`, for which the result was inactive.

As to `Nc1ccc(N=Nc2ccc(N)cc2)cc1`, the compound was classed as inactive.

`COC(=O)CC(C(C)=O)C(=O)OC` (stereo not given): the call was inactive.
